We go through nine compounds from the supplement of paper PMC10849652.

Assay in all cases: log2 fold change, soluble protein after heating vs DMSO (PISA); higher = thermal stabilisation; K562 cells, 10 uM, 30 min; active = over 0.2 and 3.5 SD of the protein, either way, in both replicates (recomputed)
Assay [1] addresses YWHAB (UniProt P31946). In short, it runs like this: (§1)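 Quantification of soluble protein used TMTpro 16plex LC-MS/MS, with channel sums equalised. Samples were the supernatant after 21,000xg for 90 min of pooled aliquots from K562 cells (2×10^6 cells/mL) treated with 10 μM compound for 30 min, heated for 3 min over 48°C-58°C, and extracted in PBS with 0.5% NP-40 at 4°C. Values, from duplicates, describe thermal stability against control samples on a log2 fold-change scale.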

For assay [2], the target named is YWHAQ (UniProt P27348). In short, it runs like this: as §1
The target of assay [3] is YWHAZ (UniProt E7ESK7). In short, it runs like this: as §1
For assay [4], the target named is YWHAZ (UniProt P63104). In short, it runs like this:
as §1

Assay [5] deals with YY1 (UniProt P25490). A digest of the protocol:
as §1

Assay [6] concerns the target ZADH2 (UniProt Q8N4Q0). In short, it runs like this:
as §1

In assay [7] the target is ZBTB21 (UniProt Q9ULJ3). A digest of the protocol:
as §1

In assay [8] the target is ZC3H18 (UniProt Q86VM9). In short, it runs like this: as §1
In assay [9] the target is ZC3H8 (UniProt Q8N5P1). A digest of the protocol: as §1
Assay [10] addresses ZC3HC1 (UniProt Q86WB0). A digest of the protocol: as §1
In assay [11] the target is ZCCHC9 (UniProt Q8N567). In short, it runs like this:
as §1

The target in assay [12] is ZDHHC17 (UniProt Q8IUH5). A digest of the protocol:
as §1

The target in assay [13] is ZDHHC20 (UniProt Q5W0Z9). In short, it runs like this: as §1
The target of assay [14] is ZDHHC5 (UniProt Q9C0B5). In short, it runs like this:
as §1

The target in assay [15] is ZDHHC6 (UniProt Q9H6R6). A digest of the protocol: as §1
For assay [16], the target named is ZDHHC7 isoform 2 (UniProt Q9NXF8). A digest of the protocol:
as §1

In assay [17] the target is ZBTB43 (UniProt O43298). In short, it runs like this: as §1
Assay [18] has as its target ZCCHC17 (UniProt Q9NP64). In short, it runs like this:
as §1

Assay [19] addresses ZBTB17 isoform 2 (UniProt Q13105). A digest of the protocol:
as §1

Assay [20] deals with ZDHHC8 isoform 3 (UniProt Q9ULC8). A digest of the protocol: as §1

Molecules are shown by their SMILES. Of roughly 7,900 targets only a part is listed; those with a hit were picked by preference. About 0.6% of all pairs of compound and target were hits. Unmarked numbers belong to inactive results.

ZCCHC9, sequence (Q8N567 whole entry, looked up): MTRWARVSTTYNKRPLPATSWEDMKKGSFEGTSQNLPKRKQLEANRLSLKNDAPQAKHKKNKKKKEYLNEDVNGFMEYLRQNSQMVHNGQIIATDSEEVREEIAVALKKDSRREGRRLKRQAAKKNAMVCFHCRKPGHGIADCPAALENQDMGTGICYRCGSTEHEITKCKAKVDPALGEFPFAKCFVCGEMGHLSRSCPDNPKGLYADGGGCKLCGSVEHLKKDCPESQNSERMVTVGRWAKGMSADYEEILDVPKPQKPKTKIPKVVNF
ZBTB21, sequence (Q9ULJ3 whole entry, looked up): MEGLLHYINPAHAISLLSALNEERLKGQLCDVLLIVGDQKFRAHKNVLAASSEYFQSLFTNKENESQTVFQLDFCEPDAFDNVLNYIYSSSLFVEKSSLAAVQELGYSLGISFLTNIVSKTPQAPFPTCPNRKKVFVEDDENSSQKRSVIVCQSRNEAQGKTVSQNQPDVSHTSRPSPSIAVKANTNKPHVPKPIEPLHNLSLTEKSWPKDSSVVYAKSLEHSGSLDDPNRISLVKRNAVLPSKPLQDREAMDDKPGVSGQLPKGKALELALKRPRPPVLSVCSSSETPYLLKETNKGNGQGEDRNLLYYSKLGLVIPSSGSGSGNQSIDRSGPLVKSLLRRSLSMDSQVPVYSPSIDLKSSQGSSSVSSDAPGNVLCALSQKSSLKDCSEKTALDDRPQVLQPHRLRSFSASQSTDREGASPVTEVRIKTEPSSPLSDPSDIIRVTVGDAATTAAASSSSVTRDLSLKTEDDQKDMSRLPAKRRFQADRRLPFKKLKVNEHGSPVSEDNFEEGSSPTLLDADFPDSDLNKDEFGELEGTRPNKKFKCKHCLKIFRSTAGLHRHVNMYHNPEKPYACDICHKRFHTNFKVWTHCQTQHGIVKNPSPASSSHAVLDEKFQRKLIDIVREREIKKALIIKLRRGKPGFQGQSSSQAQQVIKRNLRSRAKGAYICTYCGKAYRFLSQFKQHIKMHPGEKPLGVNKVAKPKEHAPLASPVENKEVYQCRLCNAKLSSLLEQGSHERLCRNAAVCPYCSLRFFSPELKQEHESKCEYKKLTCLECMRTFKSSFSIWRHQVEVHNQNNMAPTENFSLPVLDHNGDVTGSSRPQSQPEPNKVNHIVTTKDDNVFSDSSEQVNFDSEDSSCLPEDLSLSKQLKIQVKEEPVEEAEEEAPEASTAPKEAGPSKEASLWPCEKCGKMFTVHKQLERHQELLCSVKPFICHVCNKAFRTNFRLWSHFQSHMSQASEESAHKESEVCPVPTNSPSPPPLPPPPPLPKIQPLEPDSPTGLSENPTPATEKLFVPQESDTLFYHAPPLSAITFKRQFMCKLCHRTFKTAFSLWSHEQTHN
ZDHHC20, sequence (Q5W0Z9 whole entry, looked up): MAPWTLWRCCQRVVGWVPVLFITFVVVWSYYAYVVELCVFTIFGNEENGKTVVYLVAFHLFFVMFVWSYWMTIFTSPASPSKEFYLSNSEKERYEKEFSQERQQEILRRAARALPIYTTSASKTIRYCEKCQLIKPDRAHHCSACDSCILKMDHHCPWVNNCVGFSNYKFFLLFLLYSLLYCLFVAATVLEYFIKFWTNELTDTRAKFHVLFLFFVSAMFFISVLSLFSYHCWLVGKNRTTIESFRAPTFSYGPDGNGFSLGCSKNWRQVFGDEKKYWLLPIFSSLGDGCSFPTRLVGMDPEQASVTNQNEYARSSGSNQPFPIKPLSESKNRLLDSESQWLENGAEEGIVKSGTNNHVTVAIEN
ZC3HC1, sequence (Q86WB0 whole entry, looked up): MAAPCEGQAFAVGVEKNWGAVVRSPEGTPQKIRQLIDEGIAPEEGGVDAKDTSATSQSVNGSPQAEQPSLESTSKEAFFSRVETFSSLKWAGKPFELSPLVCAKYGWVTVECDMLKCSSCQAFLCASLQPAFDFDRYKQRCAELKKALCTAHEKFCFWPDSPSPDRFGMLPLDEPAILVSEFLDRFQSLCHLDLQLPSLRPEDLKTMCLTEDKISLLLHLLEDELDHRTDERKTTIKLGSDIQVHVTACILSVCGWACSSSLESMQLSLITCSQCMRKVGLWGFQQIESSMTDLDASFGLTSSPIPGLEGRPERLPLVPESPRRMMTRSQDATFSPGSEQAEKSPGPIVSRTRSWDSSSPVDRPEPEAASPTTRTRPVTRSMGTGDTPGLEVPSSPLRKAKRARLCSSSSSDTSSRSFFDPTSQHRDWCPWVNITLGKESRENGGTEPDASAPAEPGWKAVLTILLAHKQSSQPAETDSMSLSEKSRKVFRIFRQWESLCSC
YY1, sequence (P25490 whole entry, looked up): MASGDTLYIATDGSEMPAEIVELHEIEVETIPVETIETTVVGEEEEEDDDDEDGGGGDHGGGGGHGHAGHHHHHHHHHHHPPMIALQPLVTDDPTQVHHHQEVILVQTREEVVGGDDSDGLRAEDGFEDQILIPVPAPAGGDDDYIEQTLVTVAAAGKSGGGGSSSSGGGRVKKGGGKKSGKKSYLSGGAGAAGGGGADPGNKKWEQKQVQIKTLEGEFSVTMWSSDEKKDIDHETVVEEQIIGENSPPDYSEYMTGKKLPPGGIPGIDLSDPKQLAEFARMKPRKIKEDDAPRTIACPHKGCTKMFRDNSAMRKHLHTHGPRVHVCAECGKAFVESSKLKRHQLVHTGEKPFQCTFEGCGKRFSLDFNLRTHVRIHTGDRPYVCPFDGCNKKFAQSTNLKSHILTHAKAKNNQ
YWHAQ, sequence (P27348 whole entry, looked up): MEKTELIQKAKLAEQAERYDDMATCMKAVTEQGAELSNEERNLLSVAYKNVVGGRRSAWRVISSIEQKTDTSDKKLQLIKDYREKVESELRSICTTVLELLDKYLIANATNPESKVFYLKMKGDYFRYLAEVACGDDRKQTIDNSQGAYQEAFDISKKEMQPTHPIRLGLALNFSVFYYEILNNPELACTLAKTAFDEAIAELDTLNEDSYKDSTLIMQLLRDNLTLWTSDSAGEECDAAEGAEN
ZDHHC17, sequence (Q8IUH5 whole entry, looked up): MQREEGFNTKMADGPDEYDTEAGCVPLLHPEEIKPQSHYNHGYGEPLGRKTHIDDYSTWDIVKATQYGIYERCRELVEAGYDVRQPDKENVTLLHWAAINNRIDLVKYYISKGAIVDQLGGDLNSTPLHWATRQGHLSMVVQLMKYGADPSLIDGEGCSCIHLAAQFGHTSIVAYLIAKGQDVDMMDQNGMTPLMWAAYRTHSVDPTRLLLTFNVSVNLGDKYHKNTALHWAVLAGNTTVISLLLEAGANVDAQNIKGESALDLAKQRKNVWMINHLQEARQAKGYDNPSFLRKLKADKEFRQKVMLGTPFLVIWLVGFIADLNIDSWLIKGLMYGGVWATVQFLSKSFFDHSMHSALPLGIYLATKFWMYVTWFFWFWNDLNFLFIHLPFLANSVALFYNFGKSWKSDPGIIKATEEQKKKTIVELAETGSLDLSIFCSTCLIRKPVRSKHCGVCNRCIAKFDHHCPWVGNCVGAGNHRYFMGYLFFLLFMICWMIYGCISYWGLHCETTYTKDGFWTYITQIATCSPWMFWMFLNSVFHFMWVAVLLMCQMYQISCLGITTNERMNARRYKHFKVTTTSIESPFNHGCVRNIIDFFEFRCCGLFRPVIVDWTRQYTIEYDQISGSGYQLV
ZC3H18, sequence (Q86VM9 whole entry, looked up): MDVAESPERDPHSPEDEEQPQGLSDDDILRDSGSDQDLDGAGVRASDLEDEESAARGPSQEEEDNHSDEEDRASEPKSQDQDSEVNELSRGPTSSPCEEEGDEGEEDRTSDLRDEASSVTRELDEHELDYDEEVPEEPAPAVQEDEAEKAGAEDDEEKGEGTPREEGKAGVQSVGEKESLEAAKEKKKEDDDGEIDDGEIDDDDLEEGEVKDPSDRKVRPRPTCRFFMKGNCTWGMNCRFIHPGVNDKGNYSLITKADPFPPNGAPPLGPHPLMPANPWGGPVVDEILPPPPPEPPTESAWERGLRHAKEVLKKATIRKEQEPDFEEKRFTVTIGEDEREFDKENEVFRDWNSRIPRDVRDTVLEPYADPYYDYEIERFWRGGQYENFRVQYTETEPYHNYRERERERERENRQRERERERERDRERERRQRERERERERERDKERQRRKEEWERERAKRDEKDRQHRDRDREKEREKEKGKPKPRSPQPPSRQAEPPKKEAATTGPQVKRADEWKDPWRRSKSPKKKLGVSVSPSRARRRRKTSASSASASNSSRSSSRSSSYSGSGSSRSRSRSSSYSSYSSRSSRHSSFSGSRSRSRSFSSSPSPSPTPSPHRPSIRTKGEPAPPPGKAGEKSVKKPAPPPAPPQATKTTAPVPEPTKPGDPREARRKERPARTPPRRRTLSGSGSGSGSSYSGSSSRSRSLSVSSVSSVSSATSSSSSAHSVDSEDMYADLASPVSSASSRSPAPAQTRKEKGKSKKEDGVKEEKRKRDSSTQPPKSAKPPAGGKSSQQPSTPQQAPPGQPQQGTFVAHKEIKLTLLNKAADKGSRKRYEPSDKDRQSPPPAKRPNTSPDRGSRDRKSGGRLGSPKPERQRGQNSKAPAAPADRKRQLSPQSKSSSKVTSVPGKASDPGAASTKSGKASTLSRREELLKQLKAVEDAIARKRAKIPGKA
YWHAB, sequence (P31946 whole entry, looked up): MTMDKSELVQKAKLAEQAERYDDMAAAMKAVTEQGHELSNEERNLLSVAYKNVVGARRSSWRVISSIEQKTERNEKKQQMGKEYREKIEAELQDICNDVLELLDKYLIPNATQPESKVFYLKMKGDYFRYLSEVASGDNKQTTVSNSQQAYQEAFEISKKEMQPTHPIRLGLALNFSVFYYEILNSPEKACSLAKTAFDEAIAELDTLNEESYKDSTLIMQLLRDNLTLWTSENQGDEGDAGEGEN
YWHAZ (UniProt P63104), sequence (P63104 whole entry, looked up): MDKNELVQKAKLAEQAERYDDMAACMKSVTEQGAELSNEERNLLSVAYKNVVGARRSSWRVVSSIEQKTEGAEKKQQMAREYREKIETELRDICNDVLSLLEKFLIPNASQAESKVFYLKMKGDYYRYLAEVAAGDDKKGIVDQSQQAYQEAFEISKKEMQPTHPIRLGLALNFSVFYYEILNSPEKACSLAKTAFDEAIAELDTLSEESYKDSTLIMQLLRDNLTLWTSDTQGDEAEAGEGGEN

In the case of `Cn1cncc1[C@@](N)(c1ccc(Cl)cc1)c1ccc2c(c1)c(-c1cccc(Cl)c1)cc(=O)n2C` [tipifarnib], the log2 fold change in assay [1] was 0.059; in [2] it was -0.112; in assay [3] it was 0.127; in assay [4] it was -0.123; in assay [5], 0.009; in assay [6], -0.053. The log2 fold change in [7] is -0.02; in assay [8], 0.111; in [9], 0.043; in [10] it was -0.183; in assay [11] it was 0.113; in assay [12], 0.032. Moreover, the log2 fold change in assay [13] is -0.014; in assay [14] it was 0.013; in [15] it was 0.086; in [16], -0.047.

As to `Cc1ccc(Sc2cncc3sc(C(N)=O)cc23)cc1`, the log2 fold change is -0.033 in assay [1]; 0.079 in [2]; -0.019 in [3]; 0.123 in [4]; 0.01 in assay [5]; -0.015 in assay [6]. The log2 fold change in assay [7] is 0.008; in [8], -0.064; in [9], -0.115; in assay [10], 0.053; in [11], -0.109; in [12], 0.038. Moreover, the log2 fold change was 0.014 in assay [13], -0.011 in assay [14], 0.034 in [15] and -0.138 in [16].

Take `CNC(=O)c1ccc(Nc2ncc(C(F)(F)F)c(NCc3nccnc3N(C)S(C)(=O)=O)n2)cc1` [defactinib]: the log2 fold change in assay [1] is -0.022; in assay [2], 0; in [4] it was 0; in assay [5] it was -0.299 (active); in assay [6], 0.025; in assay [7], -0.033. The log2 fold change in [17] is 0.063; in assay [8] it was -0.234; in assay [9], 0.228; in assay [10] it was -0.227; in assay [18], 0.149; in assay [11], 0.216. For the same compound, the log2 fold change in [12] is -0.007; in assay [13], -0.231; in [14], -0.097; in assay [16] it was 0.001.

Turning to `C#Cc1cccc(Nc2ncnc3cc(OCCOC)c(OCCOC)cc23)c1` [erlotinib], the log2 fold change is 0.011 in assay [1]; -0.07 in assay [2]; 0.011 in assay [4]; -0.019 in assay [5]; 0.005 in assay [6]; -0.048 in assay [19]. Moreover, the log2 fold change in [7] was 0.235; in assay [17], 0.081; in assay [8] it was -0.066; in assay [9], -0.091; in assay [10], 0.075; in assay [11] it was -0.099. The log2 fold change in [12] is 0.091; in assay [13] it was 0.163; in assay [14], 0.028; in [16], 0.09.

In the case of `COC(=O)[C@H](CCSC)NC(=O)c1ccc(NC[C@@H](N)CS)cc1-c1ccccc1`, the log2 fold change in assay [1] was 0.016; in [2], 0.019; in assay [4] it was -0.002; in assay [5], 0.014; in assay [6], 0.052; in assay [7], -0.022. In addition, the log2 fold change in assay [17] is 0.018; in assay [8], 0.045; in [9], -0.009; in assay [10], -0.093; in assay [18], 0.033; in [11], 0.081. Further, the log2 fold change in assay [12] is 0.01; in [13] it was 0.028; in assay [14], 0.054; in assay [16], 0.019.

In the case of `NC(=O)Nc1cc(-c2cccc(F)c2)sc1C(=O)N[C@H]1CCCNC1`, the log2 fold change was -0.027 in [1]; 0.065 in assay [2]; 0.098 in assay [4]; 0.037 in [5]; -0.074 in assay [6]; -0.032 in assay [19]. Further, the log2 fold change in [7] is -0.083; in [17], -0.018; in assay [8], -0.037; in assay [9] it was 0.025; in assay [10], -0.016; in assay [18], -0.064. Further, the log2 fold change in assay [11] was -0.11; in assay [12], 0.084; in [13], -0.219; in [14], -0.081.

With `CC[C@H](C)n1cc(C)c2c(C(=O)NCc3c(C)cc(C)[nH]c3=O)cc(-c3ccc(N4CCNCC4)nc3)cc21`, the log2 fold change in assay [1] is 0.009; in assay [2], 0.072; in assay [4] it was 0.008; in assay [5], 0.061; in [6], 0.526 (active); in assay [7], 0.059. Further, the log2 fold change in [17] was -0.187; in assay [8], 0.032; in assay [9], -0.012; in assay [10], 0.164; in assay [11], 0.013; in [12] it was -0.022. Besides, the log2 fold change is -0.046 in assay [13], -0.052 in [14], -0.099 in assay [16] and -0.064 in [20].

With `CC1=C(C(=O)Nc2cc3cn[nH]c3cc2F)C(c2ccc(C(F)(F)F)cc2)CC(=O)N1` (centres undefined), the log2 fold change is 0.001 in assay [1]; 0.107 in assay [2]; 0.058 in assay [4]; 0.059 in assay [5]; -0.014 in assay [6]; 0.033 in [7]. Besides, the log2 fold change in [17] is -0.04; in assay [8], 0.022; in assay [9], -0.072; in [10], 0.057; in assay [11], 0.012; in assay [12], -0.013. Moreover, the log2 fold change is 0.047 in assay [13], 0.022 in [14], 0.114 in assay [16] and -0.083 in assay [20].

With `Cc1cccc(CC(=O)N2CCc3c2ccc(-c2cn(C)c4ncnc(N)c24)c3F)n1`, the log2 fold change was -0.058 in assay [1]; 0.694 (active) in [2]; 0.029 in assay [4]; 0.003 in assay [5]; -0.041 in [6]; 0.016 in assay [7]. The log2 fold change in [17] is -0.025; in [8] it was -0.063; in [9], 0.026; in assay [10], 0.029; in assay [11], -0.048; in [12], -0.082. Also, the log2 fold change was 0.021 in assay [13], -0.067 in assay [14], 0.097 in assay [15] and -0.06 in [16].
